According to the supplement of paper PMC9694430:

Legend:
Assay in all cases: thermal shift delta Tm vs DMSO control; higher = stronger stabilization (binding)
Conditions in all cases: 12.5 µM; protein concentration 2 µM
[1] = test system: LOC_OS01G57100-cb003
Outline: (§1)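 The melting temperature shift given here is a triplicate mean, measured against protein that received only DMSO. Melting temperatures came from Boltzmann fits of differential scanning fluorimetry data on E. coli-expressed, purified rice kinase domain constructs. Each 19.5 μl well contained 2 μM kinase, 100 mM potassium phosphate pH 7.5, 150 mM NaCl, 10% glycerol, 5 × SYPRO Orange and compound in DMSO. Plates were scanned from 25°C to 95°C at 0.05°C/s.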

[2] = test system: LOC_OS01G60330-cb001
Outline: as §1

[3] = test system: LOC_OS01G60700-cb002
Outline: as §1

[4] = test system: LOC_OS01G63280-cb003
Outline: as §1

[5] = test system: LOC_OS01G67340-cb003
Outline: as §1

[6] = test system: LOC_OS01G70970-cb002
Outline: as §1

[7] = test system: LOC_OS02G07810-cb001
Outline: as §1

[8] = test system: LOC_OS02G08530-cb003
Outline: as §1

[9] = test system: LOC_OS02G14120-cb001
Outline: as §1

[10] = test system: LOC_OS02G17970-cb001
Outline: as §1

[11] = test system: LOC_OS02G45750-cb003
Outline: as §1

[12] = test system: LOC_OS02G54510-cb004
Outline: as §1

[13] = test system: LOC_OS03G04050-cb001
Outline: as §1

[14] = test system: LOC_OS03G12390-cb001
Outline: as §1

[15] = test system: LOC_OS03G27990-cb004
Outline: as §1

[16] = test system: LOC_OS03G50450-cb001
Outline: as §1

[17] = test system: LOC_OS03G50810-cb003
Outline: as §1

[18] = test system: LOC_OS04G35114-cb001
Outline: as §1

[19] = test system: T1, LOC_OS04G38480-cb003
T1 sequence (whole entry): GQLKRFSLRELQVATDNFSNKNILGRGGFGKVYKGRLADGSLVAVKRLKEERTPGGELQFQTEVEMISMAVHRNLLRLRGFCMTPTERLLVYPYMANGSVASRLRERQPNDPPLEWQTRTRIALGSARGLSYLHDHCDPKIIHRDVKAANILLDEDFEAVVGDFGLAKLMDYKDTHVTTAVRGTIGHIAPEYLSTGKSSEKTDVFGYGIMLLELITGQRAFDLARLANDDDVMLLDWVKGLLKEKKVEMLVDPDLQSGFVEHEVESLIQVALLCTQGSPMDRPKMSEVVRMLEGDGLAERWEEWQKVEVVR
Outline: as §1

[20] = test system: T2, LOC_OS04G41100-cb001
T2 sequence (whole entry): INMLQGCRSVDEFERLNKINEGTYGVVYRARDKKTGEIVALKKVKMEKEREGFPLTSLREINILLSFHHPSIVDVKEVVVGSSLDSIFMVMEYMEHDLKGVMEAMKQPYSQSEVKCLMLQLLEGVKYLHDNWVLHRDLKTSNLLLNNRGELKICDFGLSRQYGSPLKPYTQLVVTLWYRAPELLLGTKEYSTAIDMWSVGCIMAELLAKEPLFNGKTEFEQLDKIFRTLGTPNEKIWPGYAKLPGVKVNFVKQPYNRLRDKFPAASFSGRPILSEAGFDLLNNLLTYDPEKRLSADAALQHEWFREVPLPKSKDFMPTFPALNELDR
Outline: as §1

| Compound | thermal shift delta Tm [1] | thermal shift delta Tm [2] | thermal shift delta Tm [3] | thermal shift delta Tm [4] | thermal shift delta Tm [5] | thermal shift delta Tm [6] | thermal shift delta Tm [7] | thermal shift delta Tm [8] | thermal shift delta Tm [9] | thermal shift delta Tm [10] | thermal shift delta Tm [11] | thermal shift delta Tm [12] | thermal shift delta Tm [13] | thermal shift delta Tm [14] | thermal shift delta Tm [15] | thermal shift delta Tm [16] | thermal shift delta Tm [17] | thermal shift delta Tm [18] | thermal shift delta Tm [19] | thermal shift delta Tm [20] |
| --- | --- | --- | --- | --- | --- | --- | --- | --- | --- | --- | --- | --- | --- | --- | --- | --- | --- | --- | --- | --- |
| CNC(=O)c1cc(Oc2ccc(NC(=O)Nc3cc(C(C)(C)C)nn3-c3ccc4ncccc4c3)c(F)c2)ccn1 [Rebastinib (DCC-2036)] | 2.72 °C | 1.36 °C | 0.84 °C | 11.5 °C | 0.32 °C | 3.62 °C | 1.36 °C | 2.28 °C | 8.15 °C | 1.32 °C | 12.3 °C | 6.64 °C | 0.59 °C | 5.55 °C | 0.52 °C | 0.33 °C | 5.06 °C | 0.84 °C | 2.8 °C | 5.27 °C |
| N#Cc1c(Oc2ccc(F)c(NC(=O)Cc3cccc(C(F)(F)F)c3)c2)ccc2nc(NC(=O)C3CC3)sc12 | 2.29 °C | 1.23 °C | 1.86 °C | 0.73 °C | 0.52 °C | 0.34 °C | 0.79 °C | 0.98 °C | 0.68 °C | 0.88 °C | 1.08 °C | 0.54 °C | 0.5 °C | 0.15 °C | 0.31 °C | 0.4 °C | 0.5 °C | 0.45 °C | 1.92 °C | 0.42 °C |
| COc1cc2ncnc(Oc3cccc(NC(=O)Nc4cc(C(C)(C)C(F)(F)F)on4)c3)c2cc1OC | 1.91 °C | 0.64 °C | 0.86 °C | 1.66 °C | 0.78 °C | 0.38 °C | 0.77 °C | 1.04 °C | 1.43 °C | 0.45 °C | 0.81 °C | 1.05 °C | 0.36 °C | 0.21 °C | 0.47 °C | 0.59 °C | 0.19 °C | 0.57 °C | 0.16 °C | 0.2 °C |
| CCCCCCCCCCCCCCCCOP(=O)([O-])OCC[N+](C)(C)C [Miltefosine] | -11.3 °C | -3.63 °C | -6.31 °C | -4.06 °C | -4.33 °C | -8.33 °C | -3.73 °C | -3.69 °C | -6.59 °C | -5.83 °C | -1.69 °C | -3.98 °C | -6.02 °C | -3.65 °C | -2.36 °C | -1.33 °C | -3.31 °C | -3.53 °C | -0.41 °C | -0.66 °C |
| CN1CCN(CCOc2cc(OC3CCOCC3)c3c(Nc4c(Cl)ccc5c4OCO5)ncnc3c2)CC1 [Saracatinib (AZD0530)] | 0.72 °C | 1.51 °C | 1.11 °C | 0.03 °C | 0.29 °C | 0.9 °C | 0.55 °C | 1.2 °C | 8.8 °C | 0 °C | 2.36 °C | 0.77 °C | 0.38 °C | 2.47 °C | 1.15 °C | 0.13 °C | 3.05 °C | 7.08 °C | 3.11 °C | 0.53 °C |
| CC(C)n1ncnc1-c1cn2c(n1)-c1ccc(O[C@@H](C)C(N)=O)cc1OCC2 | 0.54 °C | 0.84 °C | 1.39 °C | 0.36 °C | 0.34 °C | 0.21 °C | 1.33 °C | 0.19 °C | 0.43 °C | 1.55 °C | 0.39 °C | 0.04 °C | 0.37 °C | 0.09 °C | 0.14 °C | 0.37 °C | 0.53 °C | 0.71 °C | 0.74 °C | 0.13 °C |
